This is a sample that favours compounds with a hit; in the whole collection about 3.8% have one here.
PAFAH1B2 FP inh – PAFAH1B2 enzyme inhibitors, primary screen, biochemical, fluorescence polarization, human. AID 492953, 2010. Platelet-activating factor acetylhydrolase IB subunit alpha2 (Homo sapiens), P68402. inhibition, % at 3.39 µM. actives 1.2% (n = 340,000). recombinant PAFAH1B2, FP-rhodamine activity probe;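 active = inhibition above the mean of all tested compounds plus 3 SD, cut at about 24% in these data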
pPAFAH FP inh – pPAFAH enzyme inhibitors, primary screen, biochemical, fluorescence polarization, human. recombinant pPAFAH, FP-rhodamine probe fluorescence polarization. inhibition, % at 3.39 µM. actives 1.5% (n = 330,000). AID 463082, 2010;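 active = inhibition above the mean inhibition across the screen plus 3 SD, cut at about 25% in these data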;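 note: inhibitors block binding of the rhodamine activity-based probe so polarization drops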
Pemphigus Ab inh – inhibitors of pemphigus antibody binding to DSG3, primary screen, biochemical, bead-based, flow cytometry, scFv-GFP. Desmoglein-3 (Homo sapiens), P32926. DSG3-coupled beads, scFv-anti-DSG3-GFP binding; active compounds read low. binding (percent of control), % at 10 µM. actives 0.48% (n = 310,000). AID 588358, 2011;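 active = binding more than 3 SD below its plate's average and above zero; inconclusive = below that plate limit but binding exactly zero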;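 note: hits lower antibody fragment binding to DSG3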
PfM18AAP inh-1 – PfM18AAP inhibitors, malaria aminopeptidase, primary screen, biochemical, QFRET, recombinant enzyme | M18 aspartyl aminopeptidase (Plasmodium falciparum 3D7) | H-Glu-NHMec fluorogenic cleavage | inhibition, % at 7.35 µM | actives 1.2% (n = 290,000);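 active = inhibition above the campaign mean inhibition over all tested compounds plus 3 SD, cut at about 28% in these data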
PAFAH1B3 FP inh – PAFAH1B3 enzyme inhibitors, primary screen, biochemical, fluorescence polarization, human | recombinant PAFAH1B3, FP-rhodamine probe | inhibition, % at 3.39 µM | actives 0.28% (n = 340,000);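 active = inhibition above the screen-wide average of all tested compounds plus 3 SD, cut at about 25% in these data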
PAFAH2 inh – PAFAH2 enzyme inhibitors, primary screen, biochemical, fluorescence polarization, human | actives 0.99% (n = 340,000) | Platelet-activating factor acetylhydrolase 2, cytoplasmic (Homo sapiens), Q99487 | recombinant PAFAH2, FP-rhodamine activity probe | inhibition, % at 3.39 µM | AID 492956, 2010;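 active = inhibition above the mean over all tested compounds plus 3 SD, cut at about 30% in these data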;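 note: inhibitors block probe labeling of enzyme so polarization drops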
PfM18AAP inh-2 – PfM18AAP inhibitors, malaria aminopeptidase, confirmation, biochemical, QFRET, recombinant enzyme, triplicate; shares compounds with PfM18AAP inh-1; H-Glu-NHMec fluorogenic cleavage; inhibition, % at 7.35 µM; actives 28% (n = 2,400);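 active = mean inhibition over replicate wells above the hit cutoff set for the earlier primary screen, cut at about 29% in these data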
CTSL1 confirm – cathepsin L1 inhibitors, retest, confirmation, counter-screen for PFM18AAP inhibitor project, biochemical, QFRET, triplicate. shares compounds with PfM18AAP inh-1. purified cathepsin L1, Z-Leu-Arg-MCA fluorescence. inhibition, % at 5.96 µM. 2,400 tested, under 10 active. AID 2178, 2009;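 active = average inhibition across replicates above the hit cutoff set in the earlier primary screen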
Target sequence (P07711 whole entry, looked up): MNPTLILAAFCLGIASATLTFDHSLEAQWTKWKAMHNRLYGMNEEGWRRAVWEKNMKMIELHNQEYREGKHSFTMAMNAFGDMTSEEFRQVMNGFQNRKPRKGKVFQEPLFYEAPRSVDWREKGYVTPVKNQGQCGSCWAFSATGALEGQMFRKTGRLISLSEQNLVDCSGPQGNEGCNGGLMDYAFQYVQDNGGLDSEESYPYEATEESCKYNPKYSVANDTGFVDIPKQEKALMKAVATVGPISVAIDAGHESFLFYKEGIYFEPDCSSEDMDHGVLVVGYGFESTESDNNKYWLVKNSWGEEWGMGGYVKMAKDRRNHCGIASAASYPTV
Of the large screens only hits and unclear results are named; the others gave an inactive call (follow-up assays come after a bar, where shown).

O=C1CCC(C(=O)NCCN2C(=O)S/C(=C\c3cccnc3)C2=O)=NN1	none
O=C(O)C1Sc2[nH]c(=O)sc2C2c3ccc(O)cc3OC(=O)C12 (centres undefined)	PfM18AAP inh-1 37.6 | PfM18AAP inh-2 inactive | CTSL1 confirm inactive
Cc1cc(=O)[nH]c(SCC(=O)Nc2ccccc2C#N)c1C#N	PfM18AAP inh-1 38 | PfM18AAP inh-2 inactive | CTSL1 confirm inactive
Cc1ccc(NC(=O)Nn2cnnc2)cc1Cl	PfM18AAP inh-1 69 | PfM18AAP inh-2 54 | CTSL1 confirm inactive
CCN1/C(=C/C(C)=C/c2sc3ccccc3[n+]2CC)Sc2ccccc21	Pemphigus Ab inh 23, PfM18AAP inh-1 44 | PfM18AAP inh-2 inactive | CTSL1 confirm inactive
CN1CCc2c(sc3c2c(=O)n(-c2ccccc2)c2n[nH]c(=S)n32)C1	PfM18AAP inh-1 38 | PfM18AAP inh-2 inactive | CTSL1 confirm inactive
CCOc1ccc(NC(=O)CN(C)Cc2ccc3c(c2)OCO3)cc1S(=O)(=O)N1CCCC1	none (no result: PfM18AAP inh-1)
COc1cc(CNc2ccc(CNc3ncn[nH]3)cc2)ccc1OCC(=O)NC(C)(C)C	PfM18AAP inh-1 46.9 | PfM18AAP inh-2 inactive | CTSL1 confirm inactive
c1ccc2nc(-c3ccc4c(c3)OCO4)ccc2c1	none
C/C(=N\Nc1nc(C(=O)O)cs1)c1ccccc1	PfM18AAP inh-1 42 (no result: PAFAH1B2 FP inh, Pemphigus Ab inh, PAFAH1B3 FP inh, PAFAH2 inh) | PfM18AAP inh-2 inactive | CTSL1 confirm inactive
CC1=NNC(=O)C(CC(=O)Nc2ccc(Cl)c(Cl)c2)C1 (centres undefined)	none
Cc1c(C#N)c(O)n(C)c(=O)c1N=Nc1ccc(S(N)(=O)=O)cc1	PfM18AAP inh-1 35.5 (no result: pPAFAH FP inh) | PfM18AAP inh-2 inactive | CTSL1 confirm inactive
O=C(Nc1cccc(Cl)c1)Nn1cnnc1	PfM18AAP inh-1 67 | PfM18AAP inh-2 58 | CTSL1 confirm inactive
O=C(CSc1ncn[nH]1)c1ccc(OC(F)F)cc1	PfM18AAP inh-1 39.0 | PfM18AAP inh-2 inactive | CTSL1 confirm inactive
CC(C)(C)C1CCc2c(sc(NC(=O)CSc3ncn[nH]3)c2C#N)C1 (centres undefined)	PfM18AAP inh-1 34 (no result: Pemphigus Ab inh) | PfM18AAP inh-2 inactive | CTSL1 confirm inactive
CC(C)CNC1=CC(=O)CC(c2ccco2)C1 (centres undefined)	PfM18AAP inh-1 40 (no result: Pemphigus Ab inh) | PfM18AAP inh-2 inactive | CTSL1 confirm inactive
CN(C)S(=O)(=O)c1ccc(C(=O)OCC(=O)Nc2ccc3c(c2)OCO3)cc1	none (no result: PfM18AAP inh-1)
O=C(NNc1cccc(Cl)n1)Nc1ccccc1F	PfM18AAP inh-1 53 | PfM18AAP inh-2 41 | CTSL1 confirm inactive
O=C(NCCCC(=O)N1CCCCC1)c1ccc(Cl)cc1	none (no result: pPAFAH FP inh)
COc1ccc(C(C)C)cc1S(=O)(=O)Nc1ccncc1	PfM18AAP inh-1 37.1 | PfM18AAP inh-2 inactive | CTSL1 confirm inactive
COCCN(C(=S)Nc1ccc(OC)c(Cl)c1)C1CCN(C(C)C)CC1	PfM18AAP inh-1 36 (no result: Pemphigus Ab inh) | PfM18AAP inh-2 inactive | CTSL1 confirm inactive
COc1cccc(C(=O)OCC(=O)c2c(N)n(C)c(=O)n(C)c2=O)c1	none (no result: PfM18AAP inh-1)
Cc1ccn2c(C(=O)NNC(=O)Nc3ccc(Cl)cc3)c(C)nc2c1	PfM18AAP inh-1 64 (no result: pPAFAH FP inh) | PfM18AAP inh-2 48 | CTSL1 confirm inactive
CC(=O)c1c(C)[nH]c(C(=O)OCC(=O)N2CCN(c3ccccc3)CC2)c1C	none (no result: PAFAH1B2 FP inh, pPAFAH FP inh, PfM18AAP inh-1, PAFAH1B3 FP inh, PAFAH2 inh)
COc1cc(NC(=O)C(C)Oc2ccccc2)ccc1NC(=O)COc1ccccc1 (centres undefined)	none (no result: Pemphigus Ab inh)
CC1=NN2C(=N)/C(=C\c3cc(C)n(Cc4ccccc4)c3C)C(=O)N=C2S1	none (no result: PAFAH1B2 FP inh, PAFAH1B3 FP inh, PAFAH2 inh)
C=CCn1c(SCC(=O)c2c(N)n(C)c(=O)n(C)c2=O)nnc1-c1ccoc1C	none (no result: PfM18AAP inh-1)
CCN(CC)S(=O)(=O)c1cccc(-c2n[nH]c(=S)n2Cc2ccccc2)c1	none

Compound activity from PubChem.
